From PubChem BioAssay (NCATS)
Results filed as inconclusive are left out. Where a call stands in place of a potency, no number is given. Active and inactive are the calls of the source. Calls come from the whole dose curve; as a rule, active = well fitted curve in the direction sought with a large enough effect; inconclusive = small, poorly fitted or top-dose-only effect, or another doubt; inactive = no such curve, though single readings can be large; an effect the other way counts as inactive or inconclusive.

Tests used:
[1] = molecular target: Aldehyde dehydrogenase, mitochondrial (Homo sapiens) (UniProt P05091); assay: qHTS for Inhibitors of the Aldehyde Dehydrogenase Family (ALDH2) Primary screen (AID 2061308); note: nearly all actives have a fitted effect of over 55% in size
[2] = molecular target: Retinaldehyde dehydrogenase 3 (Homo sapiens) (UniProt P47895); assay: qHTS for Inhibitors of the Aldehyde Dehydrogenase Family (ALDH1A3) Primary screen (AID 2061315)

## N#Cc1cccc(NC(=O)Nc2nnc(-c3ccncc3)s2)c1
[1]
  Potency: inactive
[2]
  Potency: inactive

## CC1(C)CC2CC(C)(CN2S(=O)(=O)c2ccc(C(=O)Nc3ccc(Cl)cc3)cc2)C1 (stereo unspecified)
[1]
  Potency: inactive
[2]
  Potency: inactive

## Cc1ccc(S(=O)(=O)NC(N)=NCCC[C@@H](N)C(=O)Nc2cc(C(F)(F)F)ccc2Cl)cc1
[1]
  Potency: inactive
[2]
  Potency: inactive

## CCN(CC)CCCC(C)n1c(-c2ccccc2)nc2c(NCCO)nc(C)nc21 (stereo unspecified)
[1]
  Potency: inactive
[2]
  Potency: inactive

## C=CCSc1nnc(-c2cccc3ccccc23)o1
[1]
  Potency: inactive
[2]
  Potency: inactive

## O=C1CCCC2=C1C(c1[nH]ncc1Cl)N=C(Nc1nc3cc(Br)ccc3o1)N2 (stereo unspecified)
[1]
  Potency: inactive
[2]
  Potency: inactive

## O=C(/C=C/c1c(F)c(F)c(F)c(F)c1F)Nc1cccc([S+](=O)([O-])Nc2ccccc2F)c1
[1]
  Potency: inactive
[2]
  Potency: inactive

## Cc1nc(NC2CCCCC2)c2nc(-c3ccccc3)n(CCCN(C)C)c2n1
[1]
  Potency: inactive
[2]
  Potency: inactive

## O=C(OCC#CCSc1nnc(-c2ccc3ccccc3c2)o1)c1ccc(OC(F)(F)F)cc1
[1]
  Potency: inactive
[2]
  Potency: inactive

## C=C1CCC[C@]2(C)C[C@]3(O)OC(=O)C(C)=C3C[C@@H]12
[1]
  Potency: inactive
[2]
  Potency: inactive

## Cc1ccc(NC(=O)CSc2nnc(-c3cccc([S+](=O)([O-])N4CCCC4)c3)n2-c2ccccc2)cc1
[1]
  Potency: inactive
[2]
  Potency: inactive

## Cc1ccc(C)c(-c2cc(C(F)(F)F)nn2-c2ccc(S(N)(=O)=O)cc2)c1
[1]
  Potency: inactive
[2]
  Potency: inactive

## Cc1ccc2oc(NC3=NC(c4[nH]ncc4Cl)C4=C(CCCC4=O)N3)nc2c1 (stereo unspecified)
[1]
  Potency: inactive
[2]
  Potency: inactive

## Cc1cccc(-n2cnc3cc(C(=O)N4CCCCC4)ccc32)c1
[1]
  Potency: inactive
[2]
  Potency: inactive

## C=C1CC[C@H]2C(=C)CC[C@H]3C(=C)C(=O)O[C@@H]3[C@@H]12
[1]
  Potency: inactive
[2]
  Potency: inactive

## CNc1oc(-c2ccc(Cl)c(Cl)c2)nc1C#N
[1]
  Potency: inactive
[2]
  Potency: inactive

## O=C(NC1CCCc2c1cnn2-c1ccc(F)cc1F)c1cccs1 (stereo unspecified)
[1]
  Potency: inactive
[2]
  Potency: inactive

## CCOC(=O)C1CCN(C(=O)C(C)(C)NC(=O)Nc2ccc3ccccc3c2)CC1
[1]
  Potency: inactive
[2]
  Potency: inactive

## O=C(CNC(=O)c1ccc(-c2ccccc2)cc1)OC(C(=O)Nc1cc(C(F)(F)F)ccc1Cl)c1ccccc1 (stereo unspecified)
[1]
  Potency: inactive
[2]
  Potency: inactive

## CN1CCC(N(Cc2cccs2)c2ccccc2)CC1
[1]
  Potency: inactive
[2]
  Potency: inactive

## CCOc1ccc(CCNC(=O)c2cc3ccccc3n2C)cc1OCC
[1]
  Potency: inactive
[2]
  Potency: inactive

## CCOC(=O)c1ccc(-n2cnc3c(c2=N)C(c2cccc(OC)c2)c2c(ccc4ccccc24)O3)cc1 (stereo unspecified)
[1]
  Potency: inactive
[2]
  Potency: inactive

## CC(=O)O[C@@]1(C)[C@@H]2CC(=C(C)C)C(=O)C[C@@]2(C)CC[C@H]1OC(=O)C1(C)OC1C (stereo partly specified)
[1]
  Potency: inactive
[2]
  Potency: inactive

## Cc1ccc(S(=O)(=O)Nc2cnccc2C(=O)Nc2ccc3ccccc3c2)cc1
[1]
  Potency: inactive
[2]
  Potency: inactive

## CC(C)(C)OC(=O)Cc1nnc(-c2cc3ccccc3[nH]2)o1
[1]
  Potency: inactive
[2]
  Potency: inactive

## Cc1ccccc1S(=O)(=O)N1CCN(S(=O)(=O)c2ccc3c(c2)OCCO3)CC1
[1]
  Potency: inactive
[2]
  Potency: inactive

## COc1ccccc1-c1nnc(SCC#CCOC(=O)c2ccc(F)cc2)o1
[1]
  Potency: inactive
[2]
  Potency: inactive

## Cc1ccc(OCCn2c(CCNC(=O)c3ccccc3)nc3ccccc32)cc1
[1]
  Potency: inactive
[2]
  Potency: inactive

## Fc1cc(Nc2nc(-c3ccncc3)nc3ccccc23)ccc1-c1ccncc1
[1]
  Potency: inactive
[2]
  Potency: inactive

## COc1ccnc(NC(=S)N2CCN(c3cccc(C(F)(F)F)n3)CC2)c1
[1]
  Potency: inactive
[2]
  Potency: inactive

## Cc1cc(C)nc(NC(=S)N2CCN(c3ccc4ncccc4c3[N+](=O)[O-])CC2)c1
[1]
  Potency: inactive
[2]
  Potency: inactive

## Cc1ccc(-c2ccc(=O)n(CC(=O)NCCCN(C)C)n2)cc1
[1]
  Potency: inactive
[2]
  Potency: inactive

## Cc1cc2c(s1)c1cnn(Cc3cccc(F)c3)c(=O)c1n2C
[1]
  Potency: inactive
[2]
  Potency: inactive

## CC(=O)Nc1cccc(OC2=NS(=O)(=O)c3ccccc32)c1
[1]
  Potency: inactive
[2]
  Potency: inactive

## O=C(Nc1nc(-c2ccccc2)cs1)c1ccncc1NS(=O)(=O)c1ccccc1
[1]
  Potency: inactive
[2]
  Potency: inactive

## C=C(C)C(=O)OC1CC2(C)OC(=CC2=O)C(=C)CC2OC(=O)C(COC)C12 (stereo unspecified)
[1]
  Potency: inactive
[2]
  Potency: inactive

## COc1ccc([S+](=O)([O-])N2CCCN([S+](=O)([O-])c3ccc(OC)c(NC(C)=O)c3)CC2)cc1NC(C)=O
[1]
  Potency: inactive
[2]
  Potency: inactive

## COc1ccc(-c2nnc3n2N=C(c2cc(OC)ccc2OC)CS3)cc1
[1]
  Potency: inactive
[2]
  Potency: inactive

## O=[S+]([O-])(c1ccc2c(c1)OCCO2)N1CCN([S+](=O)([O-])c2ccc(F)cc2Br)CC1
[1]
  Potency: inactive
[2]
  Potency: inactive

## C#CCOc1ccc(C(C)=O)cc1-c1nnc2n1N=C(c1ccc(OC)c(O[C@@H]3CCOC3)c1)CS2
[1]
  Potency: inactive
[2]
  Potency: inactive

## Cc1cccc(C(=O)N2CCc3cc(-c4nc(NC(=O)Cc5ccc6c(c5)OCO6)sc4C)ccc32)c1
[1]
  Potency: inactive
[2]
  Potency: inactive

## Cc1ccc(S(=O)(=O)Nc2cccc3cccnc23)cc1
[1]
  Potency: inactive
[2]
  Potency: inactive

## CC(C)C(OC(=O)CNC(=O)c1ccccc1)C(=O)Nc1cc(C(F)(F)F)ccc1Cl (stereo unspecified)
[1]
  Potency: inactive
[2]
  Potency: inactive
